A selection: hits, their analogues and other compounds. The true share with any hit is near 5.4%.
CSC inhib: blocks cancer stem cells. 300,000 compounds, 1.1% hits. inhibition, % at 7.5 µM. cancer stem cell-like cells viability, luminescence. AID 2717; in the data active = inhibition above about 75%; inconclusive = no clear call, values can overlap the other calls; tested in HMLE shEcad cells
Calb FLC: C. albicans growth modulation with fluconazole; C. albicans CaCi-2 (fluconazole-resistant clinical isolate) + fluconazole, Alamar Blue growth, 48 h; 300,000 compounds, 0.57% hits; growth inhibition, % (concentration not given with the values);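 active = growth inhibition above about 58% in most replicates, limit read from the data, passing the limit was not always enough; inconclusive = exactly half the replicates above a set limit; inactive = most replicates below a set limit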;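 also: all wells also contain fluconazole at 8 µg/ml as a sub-toxic cotreatment; 0% = median of DMSO wells and 100% = median of geldanamycin control wells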
SKKanGAS inh: SKKanGAS growth inhibition | 300,000 compounds, 1.3% hits | S. pyogenes SKKanGAS, kanamycin growth, BacTiter-Glo, 6 h | AID 1662 | inhibition, % at 7.5 µM;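 active = mean replicate score, as percent of positive control median, at least 50; inconclusive = mean below 50 but one replicate at or above 50; inactive = mean and every replicate below 50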;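 also: strain carries kanamycin resistance gene driven by streptokinase promoter and grows in 40 µg/ml kanamycin; loss of luminescence reflects streptokinase promoter inhibition or plain growth inhibition; 0% = median of DMSO wells and 100% = positive control at its reference dose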
Mdm2 MdmX PPI: inhibitors of human Mdm2/MdmX interaction; inhibition, % at 8 µM; 330,000 compounds, 3% hits; SaOS-2 split-luciferase Mdm2/MdmX complementation, luminescence; AID 485346;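 active = inhibition of at least 50% at 8 µM in the primary screen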
Target sequence (O15151 whole entry, looked up): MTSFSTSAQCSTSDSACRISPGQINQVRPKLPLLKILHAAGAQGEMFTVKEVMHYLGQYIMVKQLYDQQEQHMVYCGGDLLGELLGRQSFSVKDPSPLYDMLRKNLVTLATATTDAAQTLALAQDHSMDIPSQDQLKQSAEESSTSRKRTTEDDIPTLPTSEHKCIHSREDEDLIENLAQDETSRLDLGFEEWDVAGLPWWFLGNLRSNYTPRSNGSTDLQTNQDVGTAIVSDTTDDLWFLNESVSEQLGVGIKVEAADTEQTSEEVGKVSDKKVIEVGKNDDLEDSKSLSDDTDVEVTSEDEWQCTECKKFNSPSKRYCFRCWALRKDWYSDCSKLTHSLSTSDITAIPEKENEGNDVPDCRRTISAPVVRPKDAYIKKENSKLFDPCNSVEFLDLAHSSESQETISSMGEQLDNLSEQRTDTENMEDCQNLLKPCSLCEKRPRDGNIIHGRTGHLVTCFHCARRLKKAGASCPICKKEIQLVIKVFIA
Target sequence (Q00987 whole entry, looked up): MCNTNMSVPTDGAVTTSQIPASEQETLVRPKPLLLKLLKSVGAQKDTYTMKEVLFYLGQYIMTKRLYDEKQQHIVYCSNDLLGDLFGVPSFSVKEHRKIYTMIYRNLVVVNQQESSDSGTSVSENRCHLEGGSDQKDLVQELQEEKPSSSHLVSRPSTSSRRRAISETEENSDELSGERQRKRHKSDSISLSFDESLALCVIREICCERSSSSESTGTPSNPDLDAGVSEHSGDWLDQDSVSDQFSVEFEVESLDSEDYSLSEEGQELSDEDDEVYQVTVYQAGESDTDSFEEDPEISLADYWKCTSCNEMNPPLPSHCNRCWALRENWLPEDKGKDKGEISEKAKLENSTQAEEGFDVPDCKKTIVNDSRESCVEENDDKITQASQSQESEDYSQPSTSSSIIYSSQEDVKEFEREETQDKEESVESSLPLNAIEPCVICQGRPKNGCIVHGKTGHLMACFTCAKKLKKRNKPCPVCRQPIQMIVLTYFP
MPTP inh: blocks calcium-induced mitochondrial swelling; 360,000 compounds, 1.4% hits; inhibition, % at 10 µM; isolated mouse mitochondria, Ca2+ swelling absorbance, 30 min; AID 602449;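 active = inhibition of 50% or more, scaled per plate between neutral and stimulator controls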;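 also: 0% = DMSO wells given calcium and 100% = 1 mM EGTA wells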
Beta cell apopt: blocks beta cell apoptosis. INS-1E cytokine-induced death, ATP luminescence, 48 h; percent of positive-control rescue, neutral wells zero. protection from apoptosis, % (concentration not given with the values). 300,000 compounds, 0.8% hits;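 active = Every replicate reaches about 75%, or at least half do and their mean reaches it too, limit read from the data; inconclusive = At least half of replicates reach the limit but their mean does not; inactive = Under half of replicates reach the limit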;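 also: 0% = cytokine-treated negative control wells and 100% = positive control rescue; higher means more ATP so stronger rescue from cytokine killing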
Rh123 counter: Rhodamine 123 counter-screen of mitochondrial pore hits. shares compounds with MPTP inh. isolated mitochondria, membrane potential, Rhodamine 123 fluorescence. inhibition, % at 10 µM. 5,000 compounds, 78% hits; in the data active = inhibition above about 22%;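 also: 0% = DMSO vehicle and 100% = positive control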
MPTP abs DR: MPTP inhibition, dose response swelling confirmation; shares compounds with MPTP inh; isolated mitochondria swelling, absorbance; IC50, µM; 780 compounds, 58% hits; in the data active = IC50 below about 20 µM
MPTP cs DR: MPTP inhibitor counter-screen activity, dose response | shares compounds with MPTP inh | isolated mitochondria counterscreen, fluorescence read-out | IC50, µM | 780 compounds, 49% hits; in the data active = IC50 below about 80 µM
Active calls of the source: *; i = inactive; ? = inconclusive; . = no result shown.

SMILES	CSC inhib	Calb FLC	SKKanGAS inh	Mdm2 MdmX PPI	MPTP inh	Beta cell apopt	Rh123 counter	others
COc1ccccc1-n1c(SCC(=O)c2ccc(O)cc2O)nc2cc([N+](=O)[O-])ccc21	.	39.9	-8.2	-0.5	88.4*	-2.0	66.3*
CC(=O)C1CCC2C3CC=C4CC(SC(=N)N)CCC4(C)C3CCC12C (configuration not stated)	.	.	.	.	79.9*	.	23.8*
COc1ccc(NS(=O)(=O)c2ccc(N3CCCC3)c(N)c2)cc1	-10.8	0.5	2.9	13.6	78.2*	47.5	83.8*
CN1CCC(N(CCc2ccccc2)C(=O)CCC(=O)O)CC1	-17.9	6.8	.	-9.1	1.0	-9.7	.
[N-]=[N+]=NC(c1ccccc1)C(NC(=O)c1cc(C(F)(F)F)cc(C(F)(F)F)c1)c1ccccc1 (configuration not stated)	.	.	.	.	68.3*	.	103.2*
N#C/C(=C(/O)CN1CCN(c2ccccc2F)CC1)c1nc(-c2ccc(Cl)cc2)cs1	35.1	-0.9	19.6	8.9	57.8*	22.0	70.6*
Cc1nc2sccn2c1-c1csc(NCc2ccccc2)n1	-7.2	13.0	-4.5	14.4	58.4*	51.6	67.4*
Cc1cccc(/C=N/c2sc3c(c2C(=O)OC(C)(C)C)CCN(C)C3)c1O	7.7	-1.1	3.3	-23.0	56.4*	-8.7	-19.3	MPTP abs DR=8.87*;MPTP cs DR=67.1*
Cn1c(Cn2c(=O)sc3ccccc32)nnc1SCc1cccnc1	.	8.1	-1.9	4.8	-3.4	-3.2	.
Cc1ccc(C(=O)C[n+]2ccc(-c3nnc4n3CCC4)cc2)cc1	-15.4	?	5.5	7.4	-2.1	-1.5	.
COc1ccccc1-c1oc2ccccc2c1C#CCCO	-31.5	.	.	4.2	1.3	-0.4	.
O=C(NCc1cccc(C(F)(F)F)c1)c1cc(Cl)cc(Cl)c1	12.6	-1.7	4.4	2.0	100.1*	-2.6	88.2*
COc1ccc(CNC(=O)CCCCCNc2nc(=S)[nH]c3ccccc23)cc1	12.2	7.8	-0.4	21.3	-0.2	-5.0	.
C1=C(CCNc2ncnc3c2[nH]c2ccccc23)CCCC1	77.3*	.	.	.	103.6*	129.9*	82.9*
CCOc1ccc(NS(=O)(=O)c2cc(C(=O)N3CCCC3)ccc2Cl)cc1	-2.6	9.4	-6.5	-0.9	-0.4	1.9	.
Cc1ccc(Oc2ccc(NC(=O)Cn3ccsc3=N)cc2)cc1	47.7	3.7	0.2	35.9	88.9*	-0.4	-25.1	MPTP abs DR=6.33*;MPTP cs DR=>80
Cc1ccccc1NS(=O)(=O)c1cc(C(=O)Nc2cccc([N+](=O)[O-])c2)ccc1C	18.2	-2.1	1.6	46.3	97.8*	-1.5	78.4*
O=C1CC(c2cccc([N+](=O)[O-])c2)c2cc3c(cc2N1)CCC3 (configuration not stated)	41.1	0.9	-4.2	31.3	3.6	9.7	.
O=C(Nc1ccc(Cl)cc1)OCc1cn(-c2ccc(Cl)cc2)nn1	6.8	-1.4	-8.8	-16.5	85.3*	1.0	83.2*
Cc1cccc2sc(NC(=O)C3CC3)nc12	.	-0.9	1.5	-4.7	-0.5	.	.
CC(=O)c1cccc(NC(=O)Nc2csc3c2CCCC3)c1	-9.3	11.2	8.4	-2.3	80.2*	2.8	93.9*
O=C(NC(Cc1ccccc1)C(=O)O)/C(=C\c1ccc([N+](=O)[O-])cc1)NC(=O)c1ccco1 (configuration not stated)	-4.2	-1.7	-0.9	20.7	-0.2	-2.9	.
C/C(=N\NC(=O)c1ccccc1O)C1C(=O)c2ccccc2C1=O	47.9	-3.6	52.0*	21.1	64.2*	32.0	69.6*
O=C(CC1NCCc2ccccc21)Nc1ccc(Cl)cc1 (configuration not stated)	-3.2	-6.7	-6.2	11.1	61.1*	-1.4	0.3	MPTP abs DR=9.11*;MPTP cs DR=>80
Cc1ccc2c(c1)c(C1=c3ccccc3=NC1=O)c(O)n2C	71.6	11.3	-10.1	15.8	2.3	-2.9	.
SMILES	CSC inhib	Calb FLC	SKKanGAS inh	Mdm2 MdmX PPI	MPTP inh	Beta cell apopt	Rh123 counter	others
CCc1ccc(NC(=O)CSc2nc3ncc(Br)cc3[nH]2)cc1	28.1	-10.3	4.6	19.7	53.8*	12.5	87.6*
Cc1cccc(Cc2nnc(CCC(=O)NCc3cnc4ccccn34)o2)c1	-15.7	-4.1	-2.9	-3.2	2.3	-2.8	.
COc1ccc(/C=C(/NC(=O)c2ccc(Br)cc2)C(=O)N2CCOCC2)cc1	6.9	-3.4	-6.2	25.0	-2.2	.	.
Cc1ccc(C(=O)O)cc1N1CCCC1=O	-1.3	28.2	-12.5	-6.6	0.0	-7.7	.
COc1ccc(NC(=S)Nc2cccc([N+](=O)[O-])c2)cc1	3.8	6.4	-0.2	-11.4	84.7*	-5.1	86.7*
O=C(Nc1ccc(N2CCOCC2)cc1N1CCOCC1)c1ccc([N+](=O)[O-])cc1Cl	0.9	-2.4	2.8	10.4	0.3	-2.1	.
Cn1c(CCC(=O)OCC(=O)Nc2ccc(Oc3ccccc3)cc2)nc(=O)c2ccccc21	-2.1	11.7	-4.9	8.3	1.5	-1.3	.
COC(=O)c1ccc(N=NNc2ccc(C(=O)OC)cc2)cc1	-0.3	3.9	3.1	-35.7	0.9	2.3	.
CN(C)CCC(=O)c1ccc(Cl)cc1	27.7	22.9	1.9	-11.4	98.9*	-4.3	5.1	MPTP abs DR=10.5*;MPTP cs DR=>80
Clc1ccc(COn2c(-c3ccccc3)nc3ccccc32)cc1	51.6	-10.0	6.9	10.4	1.3	4.4	.
Cc1ccc(NC2=CC(=O)CC(C)(C)C2)cc1Cl	-6.9	-15.6	-2.6	-0.3	-0.6	-1.2	.
O=C(O)c1ccc(N=NNc2cccc([N+](=O)[O-])c2)cc1	24.1	19.2	6.4	-16.7	0.4	-3.9	.
O=C(Nc1ccc(S(=O)(=O)N2CCOCC2)cc1)c1cc(-c2ccccc2O)n[nH]1	1.8	0.1	7.7	1.2	46.4	-4.1	.
Cc1cc(/C=N/n2cnnc2)c(C)n1-c1ccc(OCc2ccccc2F)cc1	40.2	-7.5	25.5	49.5	98.2*	122.0*	95.8*
CCCCN(CCCC)S(=O)(=O)c1ccc(NC(=O)c2ccc([N+](=O)[O-])cc2Cl)cc1	47.0	-4.1	13.7	.	94.7*	-2.6	95.9*
O=C(NCc1ccccn1)c1nc(-c2ccc(C(F)(F)F)cc2)no1	-2.4	-7.0	5.3	-0.4	0.7	-2.1	.
Cc1ccsc1C1C(C#N)=C(N)N(N(C)C)C2=C1C(=O)CC(C)(C)C2 (configuration not stated)	-0.8	6.0	3.5	-7.6	-0.3	1.3	.
CCOc1cc(CNCCSc2nnnn2C)cc(Br)c1OCc1ccc(F)cc1	11.4	-2.2	-5.8	-0.9	92.6*	6.3	7.4	MPTP abs DR=i;MPTP cs DR=22.8*
CN(Cc1ccc(Br)cc1)CC(O)COc1cccc(Br)c1 (configuration not stated)	18.5	4.1	-4.7	23.8	60.2*	-1.8	-4.4	MPTP abs DR=>100;MPTP cs DR=43*
O=C(NC(=S)Nc1nc(-c2ccccc2)cs1)c1cncc(Br)c1	.	4.9	8.2	-1.9	74.1*	.	74.5*
CCOC(=O)C(CCCCOc1cccc(CC)c1)C(=O)OCC	-1.7	-0.5	-5.4	-20.2	-8.5	-2.7	.
OC(CN1CCCCCC1)CN(c1ccccc1)c1ccccc1 (configuration not stated)	-5.0	-69.0	-1.7	-3.8	67.1*	30.6	51.1*

Compound activity as filed in PubChem.
